Compound activity deposited in PubChem by several laboratories.
The list is not random: actives were taken first. Their share in the collection is about 1.3%.
NCOA3 inh: human NCOA3 inhibition | HEK293 GAL4-SRC3 luciferase reporter, luminescence | Q9Y6Q9 | 0.17% of 360,000 active | inhibition, % at 3.6 µM;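 active = inhibition above a per-campaign cutoff, the mean of all compounds plus 3 SD, cut at about 60% in these data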;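 also: 0% = DMSO-treated cells and 100% = gossypol-treated cells at 36 µM; higher means less SRC3-driven luciferase light from the GAL4 reporter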
NR5A2 inv ag: inverse agonists of human LRH-1 (NR5A2) | HEK293T StAR-luciferase reporter, LRH-1 transfected, 24 h | 0.13% of 360,000 active | AID 602396 | O00482 | inhibition, % at 3.6 µM;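 active = inhibition above the mean inhibition of all tested compounds plus 3 SD, cut at about 73% in these data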;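 also: 0% = DMSO wells and 100% = reporter-only cells lacking LRH-1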
Target sequence (O00482 whole entry, looked up): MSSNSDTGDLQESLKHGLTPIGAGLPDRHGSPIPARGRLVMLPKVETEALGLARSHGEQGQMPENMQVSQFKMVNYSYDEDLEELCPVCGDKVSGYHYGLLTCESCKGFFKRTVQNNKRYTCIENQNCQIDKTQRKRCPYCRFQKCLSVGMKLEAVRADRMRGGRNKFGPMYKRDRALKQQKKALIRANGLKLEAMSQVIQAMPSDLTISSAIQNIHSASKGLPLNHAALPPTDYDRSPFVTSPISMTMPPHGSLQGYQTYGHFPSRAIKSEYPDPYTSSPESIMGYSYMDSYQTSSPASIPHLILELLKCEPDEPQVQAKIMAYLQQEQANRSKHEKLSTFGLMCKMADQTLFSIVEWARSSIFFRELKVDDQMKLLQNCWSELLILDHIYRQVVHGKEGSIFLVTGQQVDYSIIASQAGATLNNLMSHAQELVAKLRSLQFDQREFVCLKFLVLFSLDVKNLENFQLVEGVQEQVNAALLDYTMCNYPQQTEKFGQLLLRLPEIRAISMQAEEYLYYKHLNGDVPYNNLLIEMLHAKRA
SRC2 inh: human SRC2 (NCOA2) inhibition. Q15596. HEK293 GAL4-SRC2 luciferase reporter, luminescence. inhibition, % at 9 µM. 0.17% of 370,000 active. AID 651957;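 active = inhibition above the mean inhibition of all tested compounds plus 3 SD, set per campaign, cut at about 52% in these data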;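 also: 0% = DMSO treated cells and 100% = cells given Gossypol at 36 µM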
SRC1 inh: inhibitors of human steroid receptor coactivator 1 (SRC1); Q15788; HEK293 GAL4-SRC1 luciferase reporter, luminescence; inhibition, % at 3.6 µM; 0.12% of 360,000 active; AID 588354;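 active = inhibition above the campaign mean plus 3 SD, with each screening campaign given its own cutoff, cut at about 60% in these data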;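 also: 0% = DMSO treated cells and 100% = gossypol at 36 µM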
NR2F2 inh: inhibitors of human COUP-TFII (NR2F2). AID 686940. HEK293T NGFI-A luciferase reporter, luminescence. P24468. inhibition, % at 8.6 µM. 0.7% of 370,000 active;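 active = inhibition above a per-plate cutoff, mean inhibition of test wells between control levels plus 3 SD, cut at about 38% in these data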;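 also: cells cotransfected with COUP-TFII expression vector driving the NGFI-A reporter; 0% = median of COUP-TF2 test wells and 100% = reporter-only cells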
Gli-Sufu antag: antagonists of Gli-Sufu signaling; inhibition, % at 5 µM; Sufu-KO-LIGHT fibroblasts, Gli luciferase reporter luminescence; 0.74% of 340,000 active; AID 588413;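 active = inhibition above about 55%, limit read from the data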;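 also: 0% = DMSO-treated cells and 100% = wells with medium but no cells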
Gli-Sufu confirm: Gli-SUFU antagonism confirmation, single concentration; Sufu-KO-LIGHT cells, Gli luciferase reporter, luminescence; 40% of 2,500 active; inhibition, % at 5 µM; shares compounds with Gli-Sufu antag;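 active = mean inhibition at 5 µM reaching about 45%, limit read from the data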;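 also: plate controls were DMSO-treated cells for no effect and wells lacking cells for full effect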
Gli cytotox: cytotoxic in Gli-SUFU antagonist counter-screen; shares compounds with Gli-Sufu antag; Sufu-KO-LIGHT cells cytotoxicity, ATP luminescence; cytotoxicity, % at 5 µM; 32% of 2,500 active;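 active = mean cytotoxicity at 5 µM above about 25%, limit read from the data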;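 also: cells exposed to compound overnight for roughly 16 to 18 hours; plate controls were DMSO wells with cells for no effect and medium without cells for full effect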
Wnt3a cs: counter-screen for Gli-SUFU antagonists: Wnt3a reporter inhibition. shares compounds with Gli-Sufu antag. Wnt-LIGHT cells, Wnt3a-driven luciferase reporter, luminescence. inhibition, % at 6.25 µM. 20% of 2,500 active. AID 651995;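 active = mean inhibition above about 25%, limit read from the data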
* hit, by the source's call; . = no result shown.

SMILES	NCOA3 inh	NR5A2 inv ag	SRC2 inh	SRC1 inh	NR2F2 inh	Gli-Sufu antag	Gli-Sufu confirm	Gli cytotox	Wnt3a cs
CN1N=C(N)c2cn(C3OC(COP(=O)(O)O)C(O)C3O)c3ncnc1c23 (stereo not drawn)	-22	-15	-18	-20	-17	89*	86*	63*	71*
Cc1cccc(NC(=O)CNC(=O)[C@@H](Cc2ccccc2)NC(=O)[C@H]2O[C@@H](n3ccc(N)nc3=O)[C@H](O)[C@@H]2O)c1C	.	.	-2	.	2	.	.	.	.
COc1ccc(OCC(O)Cn2c(=N)n(CCN3CCOCC3)c3ccccc32)cc1 (stereo not drawn)	16	14	6	-11	-20	63*	18	17	-19
C=CCN=C1NC(c2cccc(F)c2)C(C(=O)OC)=C(C)N1Cc1cccc(C(F)(F)F)c1 (stereo not drawn)	.	.	-20	.	13	.	.	.	.
CCn1cc(CCC(=O)Nc2ccc(Oc3cccnc3)cc2)c2ccccc21	.	.	9	.	-9	.	.	.	.
COc1ccccc1N1CCN(C(=O)C2CCN(S(=O)(=O)c3ccc4c(c3)CC(C)N4C(=O)C3CC3)CC2)CC1 (stereo not drawn)	-4	12	-13	25	31	11	.	.	.
CCNC(=O)N(C)[C@H]1C[C@H]2c3[nH]c4c(-c5ccccc5)cccc4c3CCN2C(=O)[C@H]1[C@H](C)O	.	.	-30	.	3	.	.	.	.
Cc1cc(C)c(S(=O)(=O)NCCc2ccncc2)c(C)c1	-27	-7	-16	18	9	.	.	.	.
COc1ccc(OC)c(CNS(=O)(=O)c2ccccc2Br)c1	.	.	-5	.	-1	.	.	.	.
Nc1[nH]c(C(=O)c2ccc(Br)cc2)c(-c2ccc3ccccc3c2)c1C(=O)NCCc1c[nH]c2ccccc12	.	.	8	.	11	.	.	.	.
Cc1ccc(-c2cc[n+](Cc3ccccc3)cc2)cc1	27	13	17	5	36	62*	78*	41*	26*
COCCN(Cc1cc2cc3c(cc2nc1Cl)OCO3)C(=O)Nc1ccc(OC)cc1	2	13	-8	-4	-2	55	29	-1	-20
CCCCCN1CCCCC(NC(=O)c2cccc(F)c2)C1=O (stereo not drawn)	.	.	-7	.	-5	.	.	.	.
O=C(C1CC1)N1CCC(C(O)(c2ccccc2)c2ccccc2)CC1	13	14	-25	-5	-3	19	.	.	.
Cc1cc(C)c2nc(NNC(=O)c3ccc(S(=O)(=O)N4CCCC(C)C4)cc3)sc2c1 (stereo not drawn)	2	-25	25	17	8	58*	17	9	-8
CN1CCN(c2nc3c(c(=O)n(C)c(=O)n3C)n2Cc2ccc(F)cc2)CC1	8	16	0	-6	4	4	.	.	.
C=CCN1C[C@H](COC(=O)c2ccc(C)c(C)c2)Oc2cccc(F)c2S1(=O)=O	.	.	-6	.	30	.	.	.	.
Cc1cc(-c2cccs2)c2c(n1)sc1c(=O)[nH]c(=O)[nH]c12	12	-1	-4	18	-3	84*	4	31*	-27
COCCNC(=O)CSCc1nc(-c2ccc(SC)cc2)oc1C	-2	-17	2	-7	1	55*	66*	12	8
CCC(C)NC(=O)COC(=O)Cc1sc(N)nc1-c1ccc(C)cc1 (stereo not drawn)	1	17	4	-5	-10	0	.	.	.
COc1ccc(F)cc1CN1CCN(C(=O)CCC(=O)Nc2nnc(C(C)C)s2)CC1	5	-10	-3	-1	8	96*	13	15	-13
CCOc1cc(C(C(=O)NCC2CCCO2)N(C(=O)Cn2nnc3ccccc32)c2ccc(OC)c(OC)c2)ccc1O (stereo not drawn)	10	10	-13	8	-14	57*	9	15	-27
O=c1[nH]c(Nc2nc3ccccc3o2)nc2c1CCCC2	-84	-144	-21	-89	-14	62*	64*	39*	44*
O=C(O)c1cc2nc(C3CC3)cc(C(F)(F)F)n2n1	-4	10	-10	-25	8	56*	15	-10	10
CN1/C(=C\C(=S)Nc2ccccc2)C(C)(C)c2ccccc21	8	21	6	-18	13	65*	74*	16	28*
SMILES	NCOA3 inh	NR5A2 inv ag	SRC2 inh	SRC1 inh	NR2F2 inh	Gli-Sufu antag	Gli-Sufu confirm	Gli cytotox	Wnt3a cs
CN(CCOc1ccc(Cl)cc1)C(=O)c1cccc(S(=O)(=O)N2CCN(c3ccc(F)cc3)CC2)c1	33	42	.	24	.	70*	64*	26*	1
COC(=O)c1cccc(-n2c(C)cc(O)cc2=O)c1	.	.	-5	.	1	.	.	.	.
CCOc1ccc([N+](=O)[O-])cc1CNC1CCCCCCC1	10	-3	10	13	6	52	21	7	-19
S=C(NCc1ccc(Cl)cc1)Nc1ccccc1	10	0	6	-8	-3	26	.	.	.
O=C(C1CCCCC1)N1C[C@@H](O)[C@H](n2cc(-c3ccc(F)cc3)nn2)C[C@@H]1c1ccccc1	2	32	16	0	-4	.	.	.	.
CCc1c(C)nc2c(Br)cccc2c1SCCC#N	27	-3	27	7	24	10	.	.	.
Cc1ccc(C2c3c(-c4ccccc4)n[nH]c3C(=O)N2c2ccccc2)cc1 (stereo not drawn)	.	.	-12	.	2	.	.	.	.
Cc1cccc(/C=C2\Sc3ccc(C(=O)N4CCC(C)CC4)cc3N(C)C2=O)c1	3	-2	19	0	26	5	.	.	.
CCOc1ccccc1C1C2=C(COC2=O)Nc2cc3c(cc21)OCO3 (stereo not drawn)	12	11	16	-12	-44	55	52*	62*	13
Cc1ccc(N/C(N)=N/c2nc(CSc3nnc(C)s3)cc(=O)[nH]2)c(C)c1	20	2	-2	-1	0	52	57*	56*	-28
Cc1cccc(C(=O)Nc2nc3ncccn3c2-c2ccccc2)c1	.	.	4	.	-16	.	.	.	.
CC(C)C1CC(N(C)C)=CC(=S)N1 (stereo not drawn)	.	.	13	.	33	.	.	.	.
CCc1c(C)nc2ncnn2c1N1CCN(S(=O)(=O)c2ccc(OC)cc2)CC1	15	15	-4	6	10	60*	47*	26*	14
CC(=O)N1CCN(C(=O)c2cc3ccccc3o2)CC1	-37	0	15	0	4	-20	.	.	.
